# Laboratory results taken from ChEMBL document CHEMBL1961873, “Compounds: GSK PKIS; Assays: Nanosyn kinase panel” (2012).
# Values joined by “and” are separate entries in the source; they are usually repeats but may differ in a detail not shown here. Equal values may be shown once.
# How the values were obtained:
# [1] = molecular target: Mitogen-activated protein kinase 3 (Homo sapiens) (UniProt P27361); conditions: at 1 µM;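 note: values are mean percent inhibition of MAPK3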
# [2] = molecular target: SRSF protein kinase 3 (Homo sapiens) (UniProt Q9UPE1); conditions: at 0.1 µM
# [3] = molecular target: SRSF protein kinase 3 (Homo sapiens) (UniProt Q9UPE1); conditions: at 1 µM
# [4] = molecular target: Mitogen-activated protein kinase 14 (Homo sapiens) (UniProt Q16539); conditions: at 0.1 µM
# [5] = molecular target: Mitogen-activated protein kinase 14 (Homo sapiens) (UniProt Q16539); conditions: at 1 µM
# [6] = molecular target: Mitogen-activated protein kinase 11 (Homo sapiens) (UniProt Q15759); conditions: at 0.1 µM
# [7] = molecular target: Mitogen-activated protein kinase 11 (Homo sapiens) (UniProt Q15759); conditions: at 1 µM
# [8] = molecular target: T1, Mitogen-activated protein kinase 13 (Homo sapiens) (UniProt O15264); conditions: at 0.1 µM
# T1 sequence (whole entry): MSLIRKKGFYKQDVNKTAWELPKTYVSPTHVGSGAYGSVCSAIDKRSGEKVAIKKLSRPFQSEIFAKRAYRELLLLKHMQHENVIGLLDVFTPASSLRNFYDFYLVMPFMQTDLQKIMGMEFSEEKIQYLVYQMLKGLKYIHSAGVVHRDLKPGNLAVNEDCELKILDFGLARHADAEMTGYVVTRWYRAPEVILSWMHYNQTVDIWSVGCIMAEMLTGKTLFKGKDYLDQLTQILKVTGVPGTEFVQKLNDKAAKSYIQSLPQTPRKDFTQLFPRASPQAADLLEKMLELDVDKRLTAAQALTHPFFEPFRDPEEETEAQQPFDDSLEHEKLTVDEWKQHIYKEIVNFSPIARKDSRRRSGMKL
# [9] = molecular target: T1, Mitogen-activated protein kinase 13 (Homo sapiens); conditions: at 1 µM
# [10] = molecular target: T2, Mitogen-activated protein kinase 12 (Homo sapiens) (UniProt P53778); conditions: at 0.1 µM
# T2 sequence (whole entry): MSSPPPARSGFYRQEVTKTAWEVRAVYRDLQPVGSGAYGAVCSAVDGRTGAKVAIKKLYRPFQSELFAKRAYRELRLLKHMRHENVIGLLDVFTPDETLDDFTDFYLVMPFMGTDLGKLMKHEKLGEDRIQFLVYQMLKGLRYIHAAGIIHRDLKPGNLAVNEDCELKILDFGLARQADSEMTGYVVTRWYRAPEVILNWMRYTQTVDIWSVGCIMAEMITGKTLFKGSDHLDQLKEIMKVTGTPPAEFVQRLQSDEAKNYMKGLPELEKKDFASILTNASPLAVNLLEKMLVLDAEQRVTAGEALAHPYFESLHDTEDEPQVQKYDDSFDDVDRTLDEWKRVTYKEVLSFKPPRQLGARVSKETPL
# [11] = molecular target: T2, Mitogen-activated protein kinase 12 (Homo sapiens); conditions: at 1 µM
# [12] = molecular target: SRSF protein kinase 1 (Homo sapiens) (UniProt Q96SB4); conditions: at 0.1 µM
# [13] = molecular target: SRSF protein kinase 1 (Homo sapiens) (UniProt Q96SB4); conditions: at 1 µM
# [14] = molecular target: Phosphatidylinositol 4,5-bisphosphate 3-kinase catalytic subunit alpha isoform (Homo sapiens) (UniProt P42336); conditions: at 0.1 µM
# [15] = molecular target: Phosphatidylinositol 4,5-bisphosphate 3-kinase catalytic subunit alpha isoform (Homo sapiens) (UniProt P42336); conditions: at 1 µM
# [16] = molecular target: T3, Phosphatidylinositol 4,5-bisphosphate 3-kinase catalytic subunit delta isoform (Homo sapiens) (UniProt O00329); conditions: at 0.1 µM
# T3 sequence (whole entry): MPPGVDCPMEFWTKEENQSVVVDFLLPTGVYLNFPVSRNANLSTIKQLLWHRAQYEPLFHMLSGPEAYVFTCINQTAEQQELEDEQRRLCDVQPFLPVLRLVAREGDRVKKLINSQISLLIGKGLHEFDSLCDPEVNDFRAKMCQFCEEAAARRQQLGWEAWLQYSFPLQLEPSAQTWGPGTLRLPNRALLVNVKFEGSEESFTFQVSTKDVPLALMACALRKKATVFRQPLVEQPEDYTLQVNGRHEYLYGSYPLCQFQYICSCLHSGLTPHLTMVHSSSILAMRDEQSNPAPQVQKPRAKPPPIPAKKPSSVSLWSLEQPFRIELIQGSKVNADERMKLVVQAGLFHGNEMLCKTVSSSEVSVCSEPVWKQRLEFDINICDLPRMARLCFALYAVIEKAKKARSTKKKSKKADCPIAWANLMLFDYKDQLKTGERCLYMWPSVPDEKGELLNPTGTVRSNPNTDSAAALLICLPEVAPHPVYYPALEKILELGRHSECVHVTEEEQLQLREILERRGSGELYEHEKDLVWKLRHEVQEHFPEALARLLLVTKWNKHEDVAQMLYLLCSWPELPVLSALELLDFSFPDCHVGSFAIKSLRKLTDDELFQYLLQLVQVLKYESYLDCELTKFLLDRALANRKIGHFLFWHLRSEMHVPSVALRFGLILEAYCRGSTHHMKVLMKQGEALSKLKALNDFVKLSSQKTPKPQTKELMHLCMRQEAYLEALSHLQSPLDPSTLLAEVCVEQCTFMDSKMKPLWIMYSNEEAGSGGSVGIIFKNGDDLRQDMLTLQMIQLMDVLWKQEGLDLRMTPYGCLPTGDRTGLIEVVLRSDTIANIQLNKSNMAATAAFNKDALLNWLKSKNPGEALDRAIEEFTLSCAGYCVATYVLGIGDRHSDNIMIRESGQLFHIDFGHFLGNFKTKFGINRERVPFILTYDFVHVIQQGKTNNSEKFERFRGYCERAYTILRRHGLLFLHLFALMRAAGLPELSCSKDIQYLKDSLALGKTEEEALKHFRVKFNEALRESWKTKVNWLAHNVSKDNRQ
# [17] = molecular target: T3, Phosphatidylinositol 4,5-bisphosphate 3-kinase catalytic subunit delta isoform (Homo sapiens); conditions: at 1 µM
# [18] = molecular target: Phosphatidylinositol 4-kinase beta (Homo sapiens) (UniProt Q9UBF8); conditions: at 0.1 µM
# [19] = molecular target: Phosphatidylinositol 4-kinase beta (Homo sapiens) (UniProt Q9UBF8); conditions: at 1 µM
# [20] = molecular target: Sphingosine kinase 1 (Homo sapiens) (UniProt Q9NYA1); conditions: at 0.1 µM;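 note: mean percent inhibition of SPHK1 activity, measured within the GSK PKIS screening panel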
# Chain of Sphingosine kinase 1 (Homo sapiens) (Q9NYA1 whole entry): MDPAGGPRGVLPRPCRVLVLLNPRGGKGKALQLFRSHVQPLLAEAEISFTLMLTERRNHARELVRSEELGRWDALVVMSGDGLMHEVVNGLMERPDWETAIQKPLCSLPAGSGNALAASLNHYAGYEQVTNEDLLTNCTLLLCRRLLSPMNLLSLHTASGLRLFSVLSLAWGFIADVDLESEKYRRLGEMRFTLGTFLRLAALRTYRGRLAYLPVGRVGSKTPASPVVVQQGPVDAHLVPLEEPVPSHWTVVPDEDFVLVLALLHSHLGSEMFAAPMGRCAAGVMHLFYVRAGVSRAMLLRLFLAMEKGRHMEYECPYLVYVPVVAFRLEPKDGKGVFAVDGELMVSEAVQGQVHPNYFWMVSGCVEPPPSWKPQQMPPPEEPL
# Chain of Mitogen-activated protein kinase 3 (Homo sapiens) (P27361 whole entry): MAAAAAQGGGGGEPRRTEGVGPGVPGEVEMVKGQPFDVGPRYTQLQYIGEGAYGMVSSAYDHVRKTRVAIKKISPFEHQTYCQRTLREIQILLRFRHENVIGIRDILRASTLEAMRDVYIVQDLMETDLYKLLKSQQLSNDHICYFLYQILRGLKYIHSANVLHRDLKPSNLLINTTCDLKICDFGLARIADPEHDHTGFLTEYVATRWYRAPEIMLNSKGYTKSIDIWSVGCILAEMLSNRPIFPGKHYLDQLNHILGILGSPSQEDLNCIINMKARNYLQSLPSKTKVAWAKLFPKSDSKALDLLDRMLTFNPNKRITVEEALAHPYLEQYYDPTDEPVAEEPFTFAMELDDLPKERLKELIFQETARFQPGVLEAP
# Chain of SRSF protein kinase 1 (Homo sapiens) (Q96SB4 whole entry, canonical isoform): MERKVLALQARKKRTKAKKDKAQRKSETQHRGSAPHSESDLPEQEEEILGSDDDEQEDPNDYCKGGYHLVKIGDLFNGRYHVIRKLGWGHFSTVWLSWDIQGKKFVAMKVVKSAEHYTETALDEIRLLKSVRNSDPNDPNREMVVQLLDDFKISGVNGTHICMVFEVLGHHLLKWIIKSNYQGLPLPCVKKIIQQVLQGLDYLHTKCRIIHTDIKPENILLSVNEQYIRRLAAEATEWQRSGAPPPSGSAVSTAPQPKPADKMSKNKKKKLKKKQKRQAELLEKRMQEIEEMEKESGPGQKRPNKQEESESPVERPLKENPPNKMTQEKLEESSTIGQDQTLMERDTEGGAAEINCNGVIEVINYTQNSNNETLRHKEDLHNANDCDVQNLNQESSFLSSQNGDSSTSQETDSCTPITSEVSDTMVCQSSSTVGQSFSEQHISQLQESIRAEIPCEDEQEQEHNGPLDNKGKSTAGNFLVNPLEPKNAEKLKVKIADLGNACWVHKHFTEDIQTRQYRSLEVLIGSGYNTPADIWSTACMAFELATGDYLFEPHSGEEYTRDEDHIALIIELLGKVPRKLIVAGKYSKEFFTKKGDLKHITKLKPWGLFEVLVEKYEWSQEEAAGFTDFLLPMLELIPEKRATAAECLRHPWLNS
# Chain of Phosphatidylinositol 4-kinase beta (Homo sapiens) (Q9UBF8 2-816 limits assumed): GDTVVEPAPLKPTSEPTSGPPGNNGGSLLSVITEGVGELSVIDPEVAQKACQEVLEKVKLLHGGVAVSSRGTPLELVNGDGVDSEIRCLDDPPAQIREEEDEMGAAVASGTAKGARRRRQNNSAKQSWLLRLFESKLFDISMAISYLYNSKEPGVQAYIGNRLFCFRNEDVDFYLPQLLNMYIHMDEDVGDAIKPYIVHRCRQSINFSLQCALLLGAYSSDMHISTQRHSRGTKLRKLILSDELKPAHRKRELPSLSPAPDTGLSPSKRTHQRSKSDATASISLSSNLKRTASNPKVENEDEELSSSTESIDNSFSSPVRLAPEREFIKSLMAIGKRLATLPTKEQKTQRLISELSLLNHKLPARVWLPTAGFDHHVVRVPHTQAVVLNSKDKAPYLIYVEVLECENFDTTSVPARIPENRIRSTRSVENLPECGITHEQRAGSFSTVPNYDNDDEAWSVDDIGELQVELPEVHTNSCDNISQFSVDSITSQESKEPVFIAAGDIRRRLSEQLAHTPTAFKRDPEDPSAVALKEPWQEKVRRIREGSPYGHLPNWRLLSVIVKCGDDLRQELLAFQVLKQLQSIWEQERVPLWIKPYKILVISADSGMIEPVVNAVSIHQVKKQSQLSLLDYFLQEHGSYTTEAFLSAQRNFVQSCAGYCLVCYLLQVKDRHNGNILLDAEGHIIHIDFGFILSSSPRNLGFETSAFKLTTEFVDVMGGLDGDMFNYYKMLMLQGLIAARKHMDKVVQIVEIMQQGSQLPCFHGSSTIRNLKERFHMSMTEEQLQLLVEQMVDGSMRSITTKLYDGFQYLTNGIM
# Chain of Mitogen-activated protein kinase 11 (Homo sapiens) (Q15759 whole entry): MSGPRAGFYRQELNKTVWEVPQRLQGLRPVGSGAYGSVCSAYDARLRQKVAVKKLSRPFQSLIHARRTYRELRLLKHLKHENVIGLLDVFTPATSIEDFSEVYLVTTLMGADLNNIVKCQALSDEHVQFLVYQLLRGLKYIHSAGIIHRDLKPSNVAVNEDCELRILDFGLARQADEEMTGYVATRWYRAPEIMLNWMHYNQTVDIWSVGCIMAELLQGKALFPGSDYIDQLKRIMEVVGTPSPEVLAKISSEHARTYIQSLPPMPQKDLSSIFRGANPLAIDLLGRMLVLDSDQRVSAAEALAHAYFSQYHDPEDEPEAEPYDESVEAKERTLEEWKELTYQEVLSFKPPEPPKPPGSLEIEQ
# Chain of Mitogen-activated protein kinase 14 (Homo sapiens) (Q16539 whole entry): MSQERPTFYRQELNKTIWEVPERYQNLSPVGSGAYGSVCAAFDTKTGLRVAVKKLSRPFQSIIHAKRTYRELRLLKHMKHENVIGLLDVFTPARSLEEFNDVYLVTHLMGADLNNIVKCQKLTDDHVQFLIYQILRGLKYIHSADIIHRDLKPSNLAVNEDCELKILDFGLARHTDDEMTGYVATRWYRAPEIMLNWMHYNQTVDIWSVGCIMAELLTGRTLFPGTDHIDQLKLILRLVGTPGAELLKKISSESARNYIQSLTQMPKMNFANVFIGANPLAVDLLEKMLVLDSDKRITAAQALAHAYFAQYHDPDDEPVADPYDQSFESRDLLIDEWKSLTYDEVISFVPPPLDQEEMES
# Chain of Phosphatidylinositol 4,5-bisphosphate 3-kinase catalytic subunit alpha isoform (Homo sapiens) (P42336 whole entry, canonical isoform): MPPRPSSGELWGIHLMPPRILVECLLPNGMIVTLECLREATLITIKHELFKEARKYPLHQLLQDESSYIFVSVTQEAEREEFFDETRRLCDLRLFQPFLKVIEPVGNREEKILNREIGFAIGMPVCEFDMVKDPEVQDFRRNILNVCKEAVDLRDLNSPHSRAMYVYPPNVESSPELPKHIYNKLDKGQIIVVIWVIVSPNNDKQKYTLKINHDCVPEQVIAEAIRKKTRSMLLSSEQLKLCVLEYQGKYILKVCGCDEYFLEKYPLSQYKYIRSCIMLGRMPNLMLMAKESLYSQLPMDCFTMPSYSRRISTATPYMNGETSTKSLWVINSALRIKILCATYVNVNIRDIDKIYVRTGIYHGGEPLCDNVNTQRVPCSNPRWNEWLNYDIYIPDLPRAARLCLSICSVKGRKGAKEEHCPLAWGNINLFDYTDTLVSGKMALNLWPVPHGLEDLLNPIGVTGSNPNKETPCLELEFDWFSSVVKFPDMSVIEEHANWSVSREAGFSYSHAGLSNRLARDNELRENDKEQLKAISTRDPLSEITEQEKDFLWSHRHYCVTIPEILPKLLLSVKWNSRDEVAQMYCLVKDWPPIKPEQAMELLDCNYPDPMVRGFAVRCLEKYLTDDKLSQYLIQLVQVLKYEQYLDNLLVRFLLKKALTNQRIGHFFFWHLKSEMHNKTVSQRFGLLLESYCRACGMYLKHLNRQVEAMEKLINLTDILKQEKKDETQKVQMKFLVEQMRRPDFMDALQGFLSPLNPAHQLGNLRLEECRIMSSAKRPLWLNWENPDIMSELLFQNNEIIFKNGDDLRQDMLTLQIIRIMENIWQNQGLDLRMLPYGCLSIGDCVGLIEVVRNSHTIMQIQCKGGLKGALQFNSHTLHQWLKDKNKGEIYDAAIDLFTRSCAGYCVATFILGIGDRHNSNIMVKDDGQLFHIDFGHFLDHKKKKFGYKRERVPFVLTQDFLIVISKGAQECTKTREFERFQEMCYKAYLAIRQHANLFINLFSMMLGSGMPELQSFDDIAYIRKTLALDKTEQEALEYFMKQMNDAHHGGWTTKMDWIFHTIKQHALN
# Chain of SRSF protein kinase 3 (Homo sapiens) (Q9UPE1 whole entry): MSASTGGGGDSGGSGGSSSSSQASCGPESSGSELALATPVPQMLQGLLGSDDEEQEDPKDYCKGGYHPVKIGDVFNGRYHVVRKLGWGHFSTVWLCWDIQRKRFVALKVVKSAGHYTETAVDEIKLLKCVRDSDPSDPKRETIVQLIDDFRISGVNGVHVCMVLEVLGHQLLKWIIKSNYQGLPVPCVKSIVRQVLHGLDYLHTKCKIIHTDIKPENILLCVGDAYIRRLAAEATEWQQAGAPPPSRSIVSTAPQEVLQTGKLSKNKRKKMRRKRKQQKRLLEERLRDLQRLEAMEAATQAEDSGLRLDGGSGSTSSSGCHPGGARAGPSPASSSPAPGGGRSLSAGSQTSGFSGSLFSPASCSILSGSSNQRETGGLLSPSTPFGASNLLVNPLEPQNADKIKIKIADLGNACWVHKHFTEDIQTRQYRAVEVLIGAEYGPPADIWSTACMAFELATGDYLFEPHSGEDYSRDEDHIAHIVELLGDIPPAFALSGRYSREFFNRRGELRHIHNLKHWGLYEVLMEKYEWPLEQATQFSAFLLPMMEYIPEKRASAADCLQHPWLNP
SMILES,inhibition [1],inhibition [2],inhibition [3],inhibition [4],inhibition [5],inhibition [6],inhibition [7],inhibition [8],inhibition [9],inhibition [10],inhibition [11],inhibition [12],inhibition [13],inhibition [14],inhibition [15],inhibition [16],inhibition [17],inhibition [18] [%],inhibition [19],inhibition [20]
CC1=C(C(=O)Nc2ccc3[nH]ncc3c2)C(c2ccc(F)cc2)N=C(c2ccc(C(F)(F)F)nc2)N1 (stereo not given),-0.07%,0.36%,0.93%,6.91%,7.75%,0.24%,2.12%,2.38%,2.31%,0.91%,1.85%,-1.07%,-0.7%,2.87%,4.33%,2.9%,4.49%,4.33,-3.27%,-0.6%
CC(C)c1ccc(-c2cc(-c3c[nH]nc3-c3ccccn3)ccn2)cc1,-2.17%,-1.14%,0.11%,5.48%,15.8%,1.06%,8.12%,5.51%,0.87%,0.13%,1.41%,-1.6%,-2.44%,0.78%,1.76%,0.89%,4.14%,1.73,0.67%,1.34%
Cc1c2ccc(N(C)c3ccnc(Nc4cccc(S(N)(=O)=O)c4)n3)cc2nn1C,4.37%,-0.02%,-0.13%,2.68%,17.1%,7.06%,16%,5.49%,5.64%,5.17%,3.53%,-1.71%,-3.4%,4.71%,14.4%,6.47%,29.9%,0.59,1.94%,1.12%
CS(=O)(=O)CCNCc1ccoc1-c1ccc2ncnc(Nc3ccc(OCc4ccccc4)cc3)c2c1,1.25%,-1.87%,-1.49%,2.69%,0.9%,2.25%,1.9%,0.46%,-0.76%,0.71%,0.43%,-0.09%,-1.85%,1.09%,2.87%,0.63%,4.62%,9.16,-0.68%,0.65%
Cn1c(-c2nonc2N)nc2cnccc21,3.9%,-1.11%,-2.32%,3.4%,6.34%,3.09%,0.59%,2.23%,2.42%,2.62%,2.23%,-3.06%,-4.33%,1.04%,3.15%,1.35%,1.72%,1.38,-3.7%,-0.45%
CN1CCC(C(=O)Nc2n[nH]c3nc(-c4ccc(O)cc4)c(Br)cc23)CC1,6.59% and 1.2%,-1.97% and -1.1%,-0.76% and -0.97%,1.69% and 4.12%,13% and 10.5%,4.89% and 2.05%,17.5% and 8.93%,2.74% and 2.79%,13.7% and 11.6%,4.48% and 2.47%,7.35% and 7.26%,-0.9% and -1.12%,0.97% and -0.81%,4.19% and 1.14%,2.06% and 2.14%,1.92% and 0.51%,1.89% and 0.99%,2.14,-0.62% and 1.07%,1.72% and 4.51%
CN1CCN(Cc2ccc(-c3cc4ncnc(Nc5ccc(OCc6cccc(F)c6)c(Cl)c5)c4s3)o2)CC1,4.3% and 6.64%,-2.01% and -2.56%,-1.87% and -0.88%,11.4% and 3.49%,11.9% and 8.59%,7.76% and 7.78%,11.5% and 9.04%,2.21% and 1.13%,1.76% and 5.79%,1.79% and 3.59%,2.94% and 2.8%,-2.39% and -1.61%,-2.07% and 0.69%,1.34% and 4.72%,2.47% and 5.81%,1.29% and 2.75%,3.39% and 4.31%,0.91,1.06%,10.5% and 0.88%
O=C(O[C@H]1CN[C@H](C#Cc2cc3ncnc(Nc4ccc5c(cnn5Cc5ccccc5)c4)c3s2)C1)N1CCOCC1,1.75%,-1.9%,-0.82%,0.21%,0.45%,1.51%,4.76%,-1.3%,-2.91%,-1.24%,-0.96%,-2.05%,-3.6%,-1.75%,7.49%,0.29%,9.02%,1.41,2.11%,2.86%
CS(=O)(=O)Nc1ccc(-c2cc(-c3ccccc3)cc(C(N)=O)c2N)cc1,2.24%,-1.51%,-0.01%,1.19%,0.84%,1.8%,0.17%,1.96%,0.64%,0.99%,1.43%,-1.01%,-1.76%,3.24%,3.21%,3.22%,3.77%,0.42,-0.01%,-1.73%
CN(C)CCNC(=O)Nc1ccc(N(C)c2ccnc(Nc3ccc(CS(C)(=O)=O)cc3)n2)cc1,1.29%,1.45%,-2.85%,2.66%,7.04%,2.16%,2.52%,1.99%,3.74%,-0.76%,2.24%,-1.44%,-2.68%,2.6%,3.13%,2.63%,5.9%,2.65,15.7%,0.26%
O=C1Nc2ccccc2/C1=C1\CCc2cc(O)ccc21,4.54%,0.01%,-0.36%,4.38%,7.01%,4.9%,5.91%,3.43%,6.56%,4.33%,4.17%,-1.97%,-3.93%,3.67%,6.82%,2.68%,5.45%,-5.42,-0.12%,1.98%
CNC(=O)c1sc(-n2cnc3cc(OC)c(OC)cc32)cc1OCc1ccccc1C(F)(F)F,3.4%,-2.11%,-0.26%,5.47%,5.08%,4.76%,4.92%,3.34%,1.88%,1.92%,1.74%,-2.64%,-0.97%,3.44%,4.4%,0.73%,6.41%,6.54,0.66%,-7.75%
c1cnn2ncc(-c3ccnc(NCCCN4CCOCC4)n3)c2c1,0.61%,-0.52%,-0.57%,1.91%,8.35%,2.39%,4.06%,-1.15%,4.03%,-0.08%,3.02%,-1.76%,-3.38%,6.11%,8.31%,7.14%,7.98%,1.61,9.05%,-6.03%
